Read-out in test [1]: Vascular endothelial growth factor receptor 2 (Homo sapiens) (UniProt P35968)
The test can be described thus: BSK_4H_VEGFRII: BioMAP Diversity Plus: 4H Assay for Vascular endothelial growth factor receptor 2 (VEGFR2) Biomarker Activity (AID 2283031).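 For AC50: cell-surface VEGFR2 protein level quantified by ELISA.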 The note with it: primary human endothelial cells (HUVEC); actives raise or lower the signal. Put shortly: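 ELISA read-out of VEGFRII in primary human umbilical vein endothelium, taken 24 h after chemical treatment. Responses are expressed relative to DMSO, with bidirectional fitting.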

Read-out in test [2]: Human Leukocyte Antigen - DR isotype (HLADR), HLA-DRA (gene 3122)
The test can be described thus: BSK_BE3C_HLADR: BioMAP Diversity Plus: BE3C Assay for Human Leukocyte Antigen - DR isotype (HLADR) Biomarker Activity (AID 2283032). The note with it: primary human bronchial epithelial cells; actives raise or lower the signal. Put shortly: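 Human primary bronchial epithelial cells in the BE3C system were exposed to chemicals for 24 h, after which HLA-DR levels were quantified by ELISA. Activity was fitted bidirectionally, gain or loss of signal, against DMSO as negative control and baseline.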

Read-out in test [3]: Interferon-gamma inducible Protein 10 (IP10), CXCL10 (gene 3627)
The test can be described thus: BSK_BE3C_IP10: BioMAP Diversity Plus: BE3C Assay for Interferon-gamma inducible Protein 10 (IP10) Biomarker Activity (AID 2283034). The note with it: primary human bronchial epithelial cells; actives raise or lower the signal. Put shortly: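 Human primary bronchial epithelial cells were exposed to chemicals for 24 hours, after which IP-10 levels were measured by ELISA. Data were fitted bidirectionally against DMSO, which served as the negative control and activity baseline.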

Read-out in test [4]: Monokine induced gamma interferon (MIG), CXCL9 (gene 4283)
In words: BSK_BE3C_MIG: BioMAP Diversity Plus: BE3C Assay for Monokine induced gamma interferon (MIG) Biomarker Activity (AID 2283035).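 For outcome: MIG protein measured by ELISA in BE3C cultures after 24 h of dosing.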 To be noted: primary human bronchial epithelial cells; actives raise or lower the signal. In outline:
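Primary human bronchial epithelial cells treated for 24 h; MIG levels measured by ELISA, fitted bidirectionally versus DMSO. Parallel SRB total-protein staining assessed cytotoxicity.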

Read-out in test [5]: Transforming growth factor beta 1 (TGFb1), TGFB1 (gene 7040)
The test can be described thus: BSK_BE3C_TGFb1: BioMAP Diversity Plus: BE3C Assay for Transforming growth factor beta 1 (TGFb1) Biomarker Activity (AID 2283036). The note with it: primary human bronchial epithelial cells; actives raise or lower the signal. Put shortly:
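Human primary bronchial epithelial cells (BE3C system) were dosed with chemical and TGF-b1 levels measured by ELISA at 24 h. Activity was fitted bidirectionally relative to DMSO negative control as baseline.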

Read-out in test [6]: Plasminogen activator inhibitor-1 (PAI1), SERPINE1 (gene 5054)
In words: BSK_BE3C_PAI1: BioMAP Diversity Plus: BE3C Assay for Plasminogen activator inhibitor-1 (PAI1) Biomarker Activity (AID 2283037). To be noted: primary human bronchial epithelial cells; actives raise or lower the signal. Put shortly:
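Human primary bronchial epithelial cells were exposed to chemical for 24 h, then PAI-1 was quantified by ELISA. Activity was fitted bidirectionally relative to the DMSO negative control baseline.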

Read-out in test [7]: urokinase plasminogen activator (uPA), PLAU (gene 5328)
The test can be described thus: BSK_BE3C_uPA: BioMAP Diversity Plus: BE3C Assay for urokinase plasminogen activator (uPA) Biomarker Activity (AID 2283038).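 For outcome: uPA protein level quantified by ELISA in cell cultures; uPA read one day after compound addition.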 To be noted: primary human bronchial epithelial cells; actives raise or lower the signal. Put shortly:
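Bronchial epithelial cells (human, primary); chemical 24 h; uPA by ELISA; bidirectional fit vs DMSO. SRB (0.1%, after 10% TCA fixation, 560 nm) in parallel cultures for cytotoxicity.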

Read-out in test [8]: Urokinase-type plasminogen activator receptor (uPAR), PLAUR (gene 5329)
In words: BSK_BE3C_uPAR: BioMAP Diversity Plus: BE3C Assay for Urokinase-type plasminogen activator receptor (uPAR) Biomarker Activity (AID 2283039).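 For outcome: cells exposed to compound for one day before measurement.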 To be noted: primary human bronchial epithelial cells; actives raise or lower the signal. Put shortly: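 Primary human bronchial epithelial cells were dosed with chemical and harvested 24 h later; uPAR was quantified by ELISA. Activity was fitted bidirectionally against DMSO as negative control and baseline.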

Read-out in test [9]: Interleukin-6 (IL6), IL6 (gene 3569)
In words: BSK_CASM3C_IL6: BioMAP Diversity Plus: CASM3C Assay for Interleukin-6 (IL6) Biomarker Activity for (AID 2283040). To be noted: primary human coronary artery smooth muscle cells; actives raise or lower the signal.

Read-out in test [10]: Tissue plasminogen activator (tPA), PLAT (gene 5327)
The test can be described thus: BSK_BE3C_tPA: BioMAP Diversity Plus: BE3C Assay for Tissue plasminogen activator (tPA) Biomarker Activity (AID 2283041).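 For outcome: tPA level quantified by ELISA one day after compound addition.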 To be noted: primary human bronchial epithelial cells; actives raise or lower the signal. Put shortly:
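Human primary bronchial epithelial cells were dosed with chemical and tPA biomarker levels measured by ELISA 24 hours later. Activity was fitted bidirectionally against DMSO as negative control and baseline.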

Read-out in test [11]: Interleukin-8 (IL8), CXCL8 (gene 3576)
In words: BSK_CASM3C_IL8: BioMAP Diversity Plus: CASM3C Assay for Interleukin-8 (IL8) Biomarker Activity (AID 2283042).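 Note: IL-8 protein level quantified by ELISA.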 The note with it: primary human coronary artery smooth muscle cells; actives raise or lower the signal.

Read-out in test [12]: Human Leukocyte Antigen - DR isotype (HLADR), HLA-DRA (gene 3122)
In words: BSK_CASM3C_HLADR: BioMAP Diversity Plus: CASM3C Assay for Human Leukocyte Antigen - DR isotype (HLADR) Biomarker Activity (AID 2283043).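 Note: cell-surface HLA-DR protein level quantified by ELISA.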 To be noted: primary human coronary artery smooth muscle cells; actives raise or lower the signal.

Read-out in test [13]: Macrophage colony-stimulating factor (MCSF), CSF1 (gene 1435)
The test can be described thus: BSK_CASM3C_MCSF: BioMAP Diversity Plus: CASM3C Assay for Macrophage colony-stimulating factor (MCSF) Biomarker Activity (AID 2283044).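 Note: M-CSF protein amount quantified by ELISA after 24 h exposure.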 To be noted: primary human coronary artery smooth muscle cells; actives raise or lower the signal.

Read-out in test [14]: Low-density lipoprotein receptor (LDLR), LDLR (gene 3949)
The test can be described thus: BSK_CASM3C_LDLR: BioMAP Diversity Plus: CASM3C Assay for Low-density lipoprotein receptor (LDLR) Biomarker Activity (AID 2283045).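 Note: LDLR protein level on the cell surface quantified by ELISA.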 The note with it: primary human coronary artery smooth muscle cells; actives raise or lower the signal.

Read-out in test [15]: Monocyte Chemoattractant Protein-1 (MCP1), CCL2 (gene 6347)
In words: BSK_CASM3C_MCP1: BioMAP Diversity Plus: CASM3C Assay for Monocyte Chemoattractant Protein-1 (MCP1) Biomarker Activity (AID 2283046).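 Note: MCP-1 level quantified by ELISA 24 h after dosing.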 To be noted: primary human coronary artery smooth muscle cells; actives raise or lower the signal.

A short description of test [16]: BSK_CASM3C_Proliferation: Cell Proliferation Assessment in the BioMAP Diversity Plus: CASM3C Assay (AID 2283047).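 Note: sulforhodamine B total protein stain as relative cell number at 560 nm; sub-confluent cells exposed 48 h before staining; fitted both ways against DMSO so gain or loss of cell number.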 To be noted: primary human coronary artery smooth muscle cells.
Read-out in test [17]: Monokine induced gamma interferon (MIG), CXCL9 (gene 4283)
In words: BSK_CASM3C_MIG: BioMAP Diversity Plus: CASM3C Assay for Monokine induced gamma interferon (MIG) Biomarker Activity (AID 2283048). The note with it: primary human coronary artery smooth muscle cells; actives raise or lower the signal.

Read-out in test [18]: serum amyloid A (SAA), SAA1 (gene 6288)
In words: BSK_CASM3C_SAA: BioMAP Diversity Plus: CASM3C Assay for serum amyloid A (SAA) Biomarker Activity (AID 2283049).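 Note: SAA protein level quantified by ELISA.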 The note with it: primary human coronary artery smooth muscle cells; actives raise or lower the signal.

Test [19] can be described thus: BSK_CASM3C_SRB: Viability Assessment in the BioMAP Diversity Plus: CASM3C Assay (AID 2283050).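 Note: total protein by SRB staining as cytotoxicity measure in parallel cultures.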 To be noted: primary human coronary artery smooth muscle cells.
Read-out in test [20]: Vascular cell adhesion molecule 1 (VCAM1), VCAM1 (gene 7412)
The test can be described thus: BSK_4H_VCAM1: BioMAP Diversity Plus: 4H Assay for Vascular cell adhesion molecule 1 (VCAM1) Biomarker Activity (AID 2283033).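 For outcome: cell-surface VCAM-1 protein measured by ELISA.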 The note with it: primary human endothelial cells (HUVEC); actives raise or lower the signal. In outline:
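Primary human umbilical vein endothelial cells were exposed to chemicals for 24 h, after which VCAM-1 was quantified by ELISA. Responses were fitted bidirectionally against DMSO as negative control and activity baseline.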

Five compounds from PubChem BioAssay (EPA / NIEHS) can be followed below.

SMILES strings stand for the structures. The source made the active and inactive calls. Rule for the calls: active = hit-call score of the fitted dose curve at least 0.9, where 1 is the maximum; inactive = score below 0.9.

As a reminder, the AC50 is the concentration at which the activity in the assay is half-maximal.

In the case of `CCCCCCCCCC[N+](C)(C)CCCCCCCCCC`, the AC50 is 2.01 µM (active) in [1]; 4.45 µM (active) in test [2]; 5.48 µM (active) in test [3]; 8.77 µM (active) in test [4]; 5.35 µM (active) in [5]; 3.71 µM (active) in test [6]. Also, the AC50 in test [7] is 5.43 µM (active); in [8] it was 5.55 µM (active); in test [9] it was 4.9 µM (active); in test [10], 3.61 µM (active); in test [11] it was 5.54 µM (active); in test [12], 4.72 µM (active). Moreover, the half-maximal activity concentration (AC50) in test [13] is 3.08 µM (active); in test [14] it was 5.09 µM (active); in [15], 4.41 µM (active); in test [16] it was 2.67 µM (active); in test [17] it was 8.03 µM (active); in test [18], 5.46 µM (active). Also, in [19], the AC50 was 5.43 µM (active).

Take `O=NN(c1ccccc1)c1ccccc1`: the outcome in test [1], in [2], in test [20], in [3], in test [4] and in [5] was inactive. For the same compound, the outcome in [6], in test [7], in test [8], in test [9], in test [10] and in test [11] was inactive. The outcome in test [12], in test [13], in test [14], in [15], in test [16] and in test [17] was inactive. Moreover, the result in test [18] and in test [19] was inactive.

With `CCC(C)c1cc([N+](=O)[O-])cc([N+](=O)[O-])c1O` (stereo not drawn), the AC50 in [1] is 8.81 µM (active); in test [2], 20 µM (active); in test [20], 9.62 µM (active); in [3], 1.87 µM (active); in [5] it was 0.911 µM (active); in [6], 1.39 µM (active). For the same compound, the AC50 in test [7] was 4.72 µM (active); in [10], 1.28 µM (active); in test [12], 14.6 µM (active); in [16], 33.7 µM (active); in [19] it was 30.2 µM (active). The outcome in [4], in [8], in test [9], in test [11], in test [13] and in [14] was inactive. Moreover, the outcome in [15], in test [17] and in test [18] was inactive.

With `Cc1ccc(O)c(C)c1`, the outcome in test [1], in test [2], in test [3], in [4], in test [5] and in test [6] was inactive. For the same compound, the result in test [7], in test [8], in test [10], in test [11], in test [13] and in [14] was inactive. The outcome in test [15], in [16], in test [17], in [18] and in [19] was inactive. Besides, the AC50 in [20] is 5.94 µM (active); in [9] it was 1.29 µM (active); in [12], 20.7 µM (active).

Regarding `Cc1cccc([N+](=O)[O-])c1`, the result in test [2], in test [20], in test [3], in [4], in test [5] and in [6] was inactive. Further, the outcome in test [7], in [8], in test [9], in test [10], in test [11] and in test [12] was inactive. The outcome in test [13], in test [14], in [15], in [16], in [17] and in [18] was inactive. For the same compound, the result in test [19] was inactive.
